# Experimental data from PubChem BioAssay (NCI).
# Where “and” joins values, the source holds several entries; their conditions need not be identical. Identical values can stand only once. The panel holds about 83,000 compounds, 20% with a hit somewhere; the sample as a whole holds those more often.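 Each cell line was grown in a 96-well plate and treated with one concentration of compound for 48 hours. Values below 10 were considered active.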 Where a structure was tested more than once in an assay, its records may differ in their call. Calls of active or inactive are those of the source.
# Experiments:
# Experiment in all cases: NCI-60 one-dose screen, 48 h (100 = growth as untreated, 0 = no growth, -100 = all killed)
# Conditions in all cases: 10 µM unless noted
# DU-145 prostate = system: DU-145 prostate
# K-562 leukemia = system: K-562 leukemia
# MALME-3M melanoma = system: MALME-3M melanoma
# MDA-MB-231 breast = system: MDA-MB-231 breast
# RXF 393 renal = system: RXF 393 renal
# SF-268 CNS = system: SF-268 CNS
# SF-295 CNS = system: SF-295 CNS
# SF-539 CNS = system: SF-539 CNS
# UACC-257 melanoma = system: UACC-257 melanoma
# M14 melanoma = system: M14 melanoma
Compound,growth (DU-145 prostate),growth (K-562 leukemia),growth (MALME-3M melanoma),growth (MDA-MB-231 breast),growth (RXF 393 renal),growth (SF-268 CNS),growth (SF-295 CNS),growth (SF-539 CNS),growth (UACC-257 melanoma),growth (M14 melanoma)
Nc1cc(-c2cccc(OC(F)(F)F)c2)nc2ccc(N3CCCC3)cc12,14.4% (inactive) and 16.2% (inactive) and 5.85% (active),-12.9% (active) and 4.92% (active) and 3.73% (active),-28.6% (active) and 51.7% (inactive) and 24.8% (inactive),5.28% (active) and 18.1% (inactive) and 29.3% (inactive),7.48% (active) and 12.1% (inactive) and 20.7% (inactive),26.1% (inactive) and 28.4% (inactive) and 27.6% (inactive),5.27% (active) and 16.2% (inactive) and 9.05% (active),-39.9% (active) and -21.2% (active) and -28.5% (active),-42.2% (active) and 74.8% (inactive) and 48.9% (inactive),-72.1% (active) and 1.77% (active) and -1.96% (active)
O=C(N/N=C/c1cccc2ccccc12)C1CC1,128% (inactive) and 120% (inactive),92.3% (inactive) and 114% (inactive),110% (inactive),95.4% (inactive) and 91.3% (inactive),111% (inactive) and 110% (inactive),115% (inactive) and 104% (inactive),118% (inactive) and 92.9% (inactive),111% (inactive) and 102% (inactive),103% (inactive) and 100% (inactive),110% (inactive) and 108% (inactive)
CN(Cc1ccccc1)Cc1ccccc1,107% (inactive),113% (inactive),91.4% (inactive),106% (inactive),104% (inactive),97.1% (inactive),112% (inactive),99.2% (inactive),99.8% (inactive),102% (inactive)
CCC(O)c1ccccc1 (stereo not given),120% (inactive) and 118% (inactive),96.8% (inactive) and 104% (inactive),114% (inactive) and 111% (inactive),95.9% (inactive) and 112% (inactive),8.94% (active) and 98.9% (inactive),113% (inactive),95% (inactive) and 115% (inactive),89.2% (inactive) and 105% (inactive),135% (inactive) and 85.4% (inactive),100% (inactive)
CC(=O)Nc1cccc2c1CCCC2,107% (inactive) and 101% (inactive),109% (inactive) and 110% (inactive),103% (inactive) and 95.5% (inactive),115% (inactive) and 110% (inactive),101% (inactive),95.6% (inactive) and 103% (inactive),94.9% (inactive) and 100% (inactive),107% (inactive) and 97.8% (inactive),67.1% (inactive) and 102% (inactive),94.5% (inactive) and 101% (inactive)
Clc1nc(Oc2ccccc2)nc(-c2cn(-c3ccccc3)c3ccccc23)n1,76.7% (inactive),36.9% (inactive),85.7% (inactive),40% (inactive),42.9% (inactive),28.3% (inactive),86.2% (inactive),91.1% (inactive),93.6% (inactive),71.1% (inactive)
CCCCCCCCCCCCCCCc1cc(O)ccc1N,96.6% (inactive) and 107% (inactive),55.8% (inactive),106% (inactive) and 78.2% (inactive),59.4% (inactive) and 71.5% (inactive),94.7% (inactive),77% (inactive) and 36.7% (inactive),41.3% (inactive) and 49.7% (inactive),-40.5% (active) and -83.9% (active),87.4% (inactive) and 71.4% (inactive),101% (inactive) and 105% (inactive)
O=C(O)CCCCc1ccc([N+](=O)[O-])cc1,106% (inactive) and 114% (inactive),83.7% (inactive) and 103% (inactive),102% (inactive) and 106% (inactive),112% (inactive) and 95% (inactive),116% (inactive) and 148% (inactive),98.9% (inactive) and 115% (inactive),113% (inactive),94.3% (inactive) and 102% (inactive),125% (inactive) and 97.8% (inactive),102% (inactive) and 104% (inactive)
Clc1ccc(SSc2ccc(Cl)cc2)cc1,103% (inactive) and 109% (inactive),100% (inactive),95% (inactive) and 119% (inactive),107% (inactive) and 62.2% (inactive),96.1% (inactive) and 86% (inactive),94.4% (inactive) and 72.4% (inactive),103% (inactive) and 93.8% (inactive),99.5% (inactive) and 88.7% (inactive),91.5% (inactive) and 98.3% (inactive),93.6% (inactive) and 94.1% (inactive)
